# Source: publication PMC5540273 (PLoS ONE, 2017)
# Legend:
# Settings in all cases: concentration: 1 μM, replicates: in singlicate; n = 1
# NIM1 = tested on: T1, NIM1
# T1 construct: gene MGC42105
# NLK = tested on: NLK
# OSR1 = tested on: T2, OSR1
# T2 construct: gene OXSR1
# PAK1 = tested on: PAK1
# PAK2 = tested on: PAK2
# PAK3 = tested on: PAK3
# PAK4 = tested on: PAK4
# PAK6 = tested on: PAK6
# PAK7 = tested on: PAK7
# PCTK1 = tested on: T3, PCTK1
# T3 construct: gene CDK16
# 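Note: KINOMEscan kinase panel screen.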
Compound,%Inh (NIM1) [%],%Inh (NLK) [%],%Inh (OSR1) [%],%Inh (PAK1) [%],%Inh (PAK2) [%],%Inh (PAK3) [%],%Inh (PAK4) [%],%Inh (PAK6) [%],%Inh (PAK7) [%],%Inh (PCTK1) [%]
Cc1ccc(O)cc1Nc1ccnc2cc(-c3ccc(CN4CCCCC4)o3)ccc12 [GW557777],0,19,0,24,23,0,13,21,7,0
Cc1ccccc1CC(=O)N1CCc2cc(-c3cn(C)c4ncnc(N)c34)ccc21 [GSK2603346],3,0,12,0,0,48,0,0,0,0
Cc1ccc(C)c(NC(=O)Nc2ccc(C)c(-c3ccc(C(=O)Nc4ccncc4)cc3)c2)c1 [GSK1398473],1,50,2,21,15,15,0,0,0,13
Fc1cc(Cl)ccc1Nc1ccnc2cc(-c3ccc(CN4CCSCC4)o3)ccc12 [GW560106],23,30,0,8,4,45,0,0,0,0
CN(c1ccc2c(c1)nc(NCc1ccccc1)n2C)c1ccnc(Nc2ccc(CS(C)(=O)=O)cc2)n1.Cl [GW811603],22,0,0,0,0,42,22,13,2,0
CN(c1ccc(F)c(NC(=O)c2cccc(OC(C)(C)C#N)c2Cl)c1)c1ccc2nc(NC(=O)C3CC3)sc2n1,8,78,5,5,0,27,0,0,0,2
Fc1cc(Cl)ccc1Nc1ccnc2cc(-c3ccc(CN4CCOCC4)o3)ccc12 [GW560109],15,10,8,0,0,5,0,0,0,1
COc1cccc2c(-c3ccncc3)c(-c3ccc(F)cc3)nn12 [GW468513],14,86,7,0,10,61,0,0,0,0
CN(C)c1ncnc2nc[nH]c12 [SKF-31736],4,0,0,8,43,12,6,0,15,17
Cn1cc(-c2ccc3c(c2)CCN3C(=O)Cc2cc(F)cc(F)c2F)c2c(N)ncnc21 [GSK2634140],8,0,14,16,12,35,0,0,0,6
CC(C)NCC(Cc1ccccc1)NC(=O)c1cc(Br)c(-c2ccnc3[nH]ccc23)s1.Cl.Cl (stereo not shown) [GSK1383281],0,22,1,11,0,75,18,47,47,1
CC(C)c1nc(-c2ccc(F)c(NS(=O)(=O)c3c(F)cccc3F)c2)c(-c2ccnc(Nc3ccc(N4CCOCC4)nc3)n2)s1 [GSK1804250],0,96.3,7,5,11,36,0,0,10,94.6
Nc1ncnc2scc(-c3ccc(NC(=O)Cc4cc(F)ccc4F)cc3)c12.O=C(O)C(F)(F)F [SB-731254-M],0,4,11,7,32,46,0,0,1,2
Cl.N#CCc1ccc(Nc2nccc(Nc3ccc(Oc4ccccc4)cc3)n2)cc1 [GW639905],14,0,11,0,10,47,0,0,0,0
CN(c1ccc(NC(=O)N2CCN(CCCN3CCOCC3)CC2)cc1)c1ccnc(Nc2ccc(CS(C)(=O)=O)cc2)n1.Cl [GW830899],0,0,0,0,0,0,0,25,2,0
Cc1cccc(Nc2nc(NCCN)ncc2C(N)=O)c1 [GSK1292139],29,0,15,16,48,16,93,76,98.6,3
